# CRFBP-R2 block = blocks CRF-induced signaling of the CRF-BP/CRF-R2 complex. HEK293 CRF-R2/CRF-BP, CRF-induced calcium fluorescence. inhibition, % at 11.8 µM. 350,000 tested, 0.59% active;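 active means inhibition of the ligand-induced calcium signal above about 50% at the single tested concentration, limit read from the data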
# CRFBP-R2 agonist = CRF-BP/CRF-R2 complex agonism; AID 588473; activation, % at 13.2 µM; 350,000 tested, 0.46% active; HEK293 CRF-R2/CRF-BP, calcium dye fluorescence (FLIPR); percent of saturating CRF peptide response;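 active means activation of at least 50%, plus an integration ratio under a set limit after plate pattern correction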;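 further: plate controls were neutral control wells without compound for no effect and CRF at EC100 for full effect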
# RTF Ca sens inh = cardiac RTF calcium desensitization. inhibition, % at 7.15 µM. IANBD-labeled cardiac RTF, Ca2+ fluorescence. 340,000 tested, 0.12% active. AID 493244;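 active means inhibition above the mean inhibition of all tested compounds plus 3 SD, cut at about 17% in these data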;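 further: assay run at fixed EC70 calcium of 1.6 mM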
# cardiac RTF act = increases calcium sensitivity of human cardiac regulated thin filaments; P19429+P45379; IANBD-labeled TnC RTF fluorescence at EC20 calcium; 0% EC20 calcium, 100% full calcium; activation, % at 7.2 µM; 340,000 tested, 0.24% active; AID 493008;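 active means activation above the mean over all tested compounds plus 3 SD, cut at about 30% in these data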;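 further: rise in fluorescence read as greater calcium sensitivity of cardiac thin filaments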
# The depositor's hits bear a star; i = inactive; · = not tested or not shown; + = active, no number. An excerpt weighted towards active compounds, which were near 1.3% of everything screened.
SMILES,CRFBP-R2 block,CRFBP-R2 agonist,RTF Ca sens inh,cardiac RTF act
C=CCNC(=S)NNC(=O)c1cccn(Cc2ccc(Cl)cc2Cl)c1=O,-61,18,-5,1
COc1ccc(OC)c(S(=O)(=O)N2c3ccccc3CC2C)c1 (stereo not given),53*,-2,-10,0
Nc1ccc2ccc(O)cc2c1,18,-2,4,-5
Cc1ccc(C(=O)N[C@H](C(=O)NC2CCCCC2)C(C)C)cc1,-1,-1,-1,-2
C=CCN(c1ccccc1)S(=O)(=O)c1cccc(C(=O)NNC(=O)c2ccccc2O)c1,6,-1,6,-4
COc1cc(C(=O)NCC(c2cccs2)N2CCOCC2)c([N+](=O)[O-])cc1OC (stereo not given),-10,0,-15,-2
Cc1n[nH]c(C)c1CCC(=O)N/N=C/c1cccs1,0,0,·,·
Cc1ccc(-c2ccc(=O)n(Cc3cc(C)ccc3C)n2)cc1,123*,5,1,-1
CNc1c2cccc(C)c2nc2c(C(=O)NCCN(C)C)cccc12,4,54*,-17,19
CCCCCCC(=O)O,8,0,-6,2
Cc1nn(-c2ccccc2)c(N)c1Sc1cccc([N+](=O)[O-])c1,21,1,-2,5
O=C(CCc1ccccc1)NNC(=S)NC(=O)c1ccc(Cl)cc1,13,99*,·,·
CN(C)c1ccc(C(=O)NNC(=O)c2ccc(Cl)cc2)cc1,68*,0,·,·
CNc1nc(Cl)nc(Nc2ccccc2)n1,103*,0,9,3
COc1ccc(OC)c(NC(=O)c2[nH]c(C)c(C(C)=O)c2C)c1,77*,-3,-2,3
Cc1ccc(CN2C(=O)C(C)Nc3ncnc(N4CCOCC4)c32)cc1 (stereo not given),-7,0,0,-1
CS(=O)(=O)Nc1ccccc1C(=O)NCc1ccccc1Cl,61*,2,-3,-1
Nc1o[nH]c(=O)c1C1CCCCC1,-12,-2,-10,-9
N#C/C(=C\c1ccc(N2CCOCC2)o1)c1nc2ccccc2[nH]1,-62,95*,-228,259*
CCN(c1ccccc1)S(=O)(=O)c1ccc(Cl)c(NC(=O)Nc2ccc(Cl)cc2C#N)c1,71*,0,-6,-1
O=C(Cn1cc(C(F)(F)F)ccc1=O)NC1CCCC1,5,1,-1,-4
COc1ccc(CC(=O)OCC(=O)NC2CCCCC2)cc1OC,3,0,0,-6
Cc1cc(C(C2C(=O)CC(C)(C)CC2=O)C2C(=O)CC(C)(C)CC2=O)cc(C)c1OC(F)F,27,59*,-3,-5
O=[N+]([O-])c1ccc(C=CC=Cc2ccccc2)cc1,8,-1,·,·
N#CC1=C(N)OC(c2ccccc2)=C(C#N)C1c1ccc2c(c1)OCO2 (stereo not given),-19,1,0,5
SMILES,CRFBP-R2 block,CRFBP-R2 agonist,RTF Ca sens inh,cardiac RTF act
COc1ccc(NC(=O)CCCNC(=O)Cn2cnc3sc4c(c3c2=O)CCCC4)c(OC)c1,2,-1,-3,3
c1ccc(-c2nc3nonc3nc2-c2ccccc2)cc1,54*,-1,-5,1
CCc1ccc(Nc2n[n+](-c3ccccc3)c(-c3ccc(N(CC)CC)cc3)s2)cc1,-101,67*,-61,33*
Cc1ccc(C(=O)Nc2nnc(-c3ccco3)o2)cc1C,51*,1,5,1
COc1ccc2[nH]cc(C(=O)CN3CCCCC3)c2c1,-15,59*,-2,3
O=C(CSc1nc(-c2ccco2)cc(C(F)(F)F)n1)NCCCN1CCOCC1,51*,-1,-1,0
COC(=O)C1=COC(C)C2CN3CCc4c([nH]c5ccccc45)C3CC12 (stereo not given),-12,19,-33,35*
O=C(COC(=O)CC1c2ccccc2CCN1S(=O)(=O)c1ccc(F)cc1)Nc1ccccc1 (stereo not given),57*,7,-4,4
CC(C)(C)OC(=O)N1CCC(c2cc(=O)n3[nH]cc(C(=O)NC4CCCC4)c3n2)CC1,51*,0,-6,4
O=c1cc[nH]c2c(Cl)cccc12,92*,-2,-4,7
Cc1cc(C)c(Nc2cc(S(=O)(=O)O)c(N)c3c2C(=O)c2ccccc2C3=O)c(C)c1,53*,13,4,-11
C[C@H]1CN=C(Nc2ccccc2)N1CCC1CCCCC1,5,0,9,0
Cc1nc(SCC(=O)Nc2nc3ccccc3s2)c(C#N)c(C)c1C,-8,-1,-1,-6
CCOC(=O)c1sc(NC(=O)CN(CC(C)C)CC(C)C)c(C(=O)OCC)c1C,74*,-1,-5,0
CC1CCN(C(=O)c2ncn3c2c(=O)[nH]c2ccc(Br)cc23)CC1,-10,-1,·,·
CC(=O)OCCn1c2nc(=O)[nH]c(=O)c-2nc2cc(C)c(C)cc21,-160,203*,i,+
Nc1ccc(C(=O)N/N=C\c2cc(N=Nc3cccc4ccccc34)ccc2O)cc1,59*,0,3,1
CCCCCCC1CC(/C(C)=N\NC(N)=O)OC1=O (stereo not given),2,-1,-3,-3
Cc1cc(C)n2nc(/C(C#N)=C/c3ccccc3)c(C#N)c2n1,99*,2,-7,0
CC(C)(CNC(=O)c1ccc(Br)o1)N1CCOCC1,4,1,3,10
COC(=O)c1ccc(CS(=O)(=O)c2ccc(F)cc2)o1,5,0,-3,32*
COc1ccc(OCC(=O)NNC(=O)c2cccc(O)c2)cc1,-6,0,8,-1
Cc1ccc(C)n1-c1sccc1C(=O)O,-3,2,65*,-31
COc1ccccc1NC(=O)CSc1nnc(CNC(=O)c2ccco2)o1,66*,-2,0,1
COc1ccccc1-c1cc(C(=O)NN)[nH]n1,57*,-1,·,·
SMILES,CRFBP-R2 block,CRFBP-R2 agonist,RTF Ca sens inh,cardiac RTF act
O=C1CC(c2ccccc2)c2ccccc21 (stereo not given),15,3,-6,-2
O=C(C[C@H]1C[C@H](C(=O)N2CCCCC2)[C@@]2(CCc3ccccc3)c3[nH]c4ccc(Cl)cc4c3CCN2C1=O)NCCCn1ccnc1,-8,8,-2,-2
O=S(=O)(c1ccc2nnn(O)c2c1)N1CCOCC1,3,1,1,2
CN(C)c1ccc(/C=C/c2cccc[n+]2[O-])cc1,-20,15,·,·
CCN(C(=O)CCc1nnc2ccc(N3CCC4(CC3)OCCO4)nn12)c1ccccc1,52*,0,-2,-3
CC(=O)c1ccc(C(=O)Nc2sc3c(c2C(N)=O)CCN(Cc2ccccc2)C3)cc1,·,·,-160,102*
Cc1ccc(CS(=O)Cc2ccc(C(=O)N3CCN(C4CCCCC4)CC3)o2)cc1 (stereo not given),4,0,4,3
CCOc1ccccc1-n1c(C)nc2cc(C(=O)O)ccc21,70*,1,-5,-5
Cc1ccccc1NC(=O)CCCC(=O)c1ccccc1,1,0,-7,3
CCOC(=O)c1ccc(CNC(=O)Cn2nnc(-c3ccccc3F)n2)o1,9,-1,-24,5

# Assay outcomes: PubChem, several laboratories
